Experimental data published in PubChem BioAssay AID1159580 (chemical genetic matrix, 2015).
Screen size: about 5,500 compounds; about 2,000 (36%) were called active. Not shown: some 18% with an inconclusive outcome. Cut-off read from the data, not from the text of the source: active = normalized growth mostly below about 0.91 (no sharp cut-off); inconclusive = no clear call, values can overlap the other calls; inactive = mostly above about 0.92. The list shows a part of the results.

Experiment: chemical genetic growth profiling, strain panel (AID 1159580);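 note: tested at 20 µM; growth read once vehicle control cultures reached saturation at 30 °C; 1 = growth at the plate median or of vehicle wells; lower values mean less growth of the strain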
Conditions: S. cerevisiae deletion strains, growth OD
[1] = locus YAL013W, strain DEP1, active compounds read low
[2] = locus YGR229C, strain SMI1, active compounds read low
[3] = locus YJR075W, strain HOC1, active compounds read low
[4] = locus YNL322C, strain KRE1, active compounds read low
[5] = locus YPL055C, strain LGE1, active compounds read low

Measured: normalized growth

COc1ccc(OC)c(S(=O)(=O)Oc2ccc(C#N)cc2)c1
inactive: [1] 0.997 | locus YBR229C, strain ROT2, active compounds read low 0.994 | locus YCL061C, strain MRC1, active compounds read low 1.02 | locus YDL101C, strain DUN1, active compounds read low 0.984 | locus YDL134C, strain PPH21, active compounds read low 1.01 | locus YDR150W, strain NUM1, active compounds read low 0.98 | locus YEL061C, strain CIN8, active compounds read low 0.956 | locus YGR078C, strain PAC10, active compounds read low 0.994 | [2] 0.968 | locus YHR030C, strain SLT2, active compounds read low 0.937 | locus YHR087W, strain rtc3, active compounds read low 0.968 | locus YJR043C, strain POL32, active compounds read low 0.981 | [3] 1 | locus YLR039C, strain RIC1, active compounds read low 1.09 | locus YLR058C, strain SHM2 (second series), active compounds read low 0.992 | locus YLR085C, strain ARP6, active compounds read low 0.93 | locus YLR262C, strain YPT6, active compounds read low 1.09 | locus YML094W, strain GIM5, active compounds read low 0.981 | locus YMR219W, strain ESC1, active compounds read low 1.01 | locus YMR263W, strain SAP30, active compounds read low 0.992 | locus YNL128W, strain TEP1, active compounds read low 1 | locus YNL153C, strain GIM3, active compounds read low 0.977 | locus YNL298W, strain CLA4 (second series), active compounds read low 0.972 | [4] 1 | locus YNR030W, strain Alg12, active compounds read low 0.973 | [5] 0.961 | locus YPL241C, strain CIN2, active compounds read low 0.987 | locus YPR135W, strain CTF4, active compounds read low 0.924

NNC(N)=O
inactive: [1] 1.03 | locus YAL040C, strain CLN3, active compounds read low 1.01 | locus YCL061C, strain MRC1 (second series), active compounds read low 1.01 | locus YDR363W, strain ESC2, active compounds read low 1.02 | locus YER002W, strain NOP16, active compounds read low 1.01 | [2] 1.03 | [3] 1.02 | locus YMR307W, strain GAS1, active compounds read low 0.998 | locus YNL175C, strain NOP13, active compounds read low 1.01 | locus YNL197C, strain WHI3, active compounds read low 1 | locus YNL224C, strain SQS1, active compounds read low 1 | [4] 1.03 | locus YOR083W, strain WHI5 (second series), active compounds read low 1 | [5] 1.05
